According to ChEMBL document CHEMBL4513146, “CO-ADD screening of Karazin Kharkiv National University (Ukraine) compounds”:
Measured potencies and affinities stand elsewhere.

Assays:
[1] = system: Klebsiella pneumoniae; settings: Concentration 32 ug.mL-1;; ASSAY_TEST Inhibition of Bacterial Growth; detection method Absorption (OD600); MEDIA CAMHB; plate type 384well; NBS; CORNING #3640; time 18 hr
[2] = system: Candida albicans; settings: Concentration 32 ug.mL-1; ASSAY_TEST Inhibition of Fungal Growth; detection method Absorption (OD530)
[3] = system: Cryptococcus neoformans; settings: Concentration 32 ug.mL-1; ASSAY_TEST Inhibition of Fungal Growth; detection method Resazurin; Absorption (OD600-OD570); plate type 384well; NBS; CORNING #3640

SMILES | Inhibition [1] [%] | Inhibition [2] [%] | Inhibition [3] [%]
COc1cc(NC(=O)Cn2nc3c(Oc4ccccc4)nccn3c2=O)cc(OC)c1 | 11.9 | -1.97 | -7.5
CCCCc1ccc(NC(=O)Cn2nc3c(Sc4ccccc4)nccn3c2=O)cc1 | 5.15 | 28.09 | -10.74
CCc1ccccc1Sc1nccn2c(=O)n(CC(=O)Nc3c(C)cccc3C)nc12 | 10.25 | 3.49 | -15.72
CCOc1ccc(-n2ccn3c(SC(C)C(=O)Nc4cc(OC)cc(OC)c4)nnc3c2=O)cc1 (configuration not stated) | 7.45 | 1.5 | -3.58
COc1ccc(OC)c(NC(=O)Cn2nc3c(Sc4ccccc4)nc4ccccc4n3c2=O)c1 | 8.31 | 2.83 | -24.8
Cc1nnc2ccc(S(=O)(=O)N(Cc3ccccc3F)c3ccc(Cl)cc3)cn12 | -3.84 | 0.4 | -8.97
O=C(Cn1nc2nc(Nc3ccc(F)cc3)ccn2c1=O)Nc1cc(F)ccc1F | 11.06 | 4.41 | -6.4
COc1ccccc1NC(=O)Cn1nc2c(Oc3ccc(Cl)cc3)nccn2c1=O | 6.51 | 22.33 | -8.59
CCCCN(CC)c1ccc2nnc(CCc3nc(-c4ccc(Br)cc4)no3)n2n1 | 10.38 | 6.33 | -10.77
CCCCN(C)c1ccc2nnc(CCc3nc(-c4ccc(C(F)(F)F)cc4)no3)n2n1 | 5.43 | 2.75 | -13.06
CCc1cccc(NC(=O)Cn2nc3ccc(SC(C)(C)C)nn3c2=O)c1 | 16.66 | 3.39 | -23.79
Cc1cc(C)cc(Nc2nc(C)cc3nn(CC(=O)NC4CCCCC4)c(=O)n23)c1 | 13.04 | 1.39 | -8.46
Cc1nnc2c(=O)n(CC(=O)Nc3ccc(Br)cc3)c3ccccc3n12 | 3.12 | 2.53 | -1.52
CCc1nnc2ccc(S(=O)(=O)N(Cc3ccc(F)cc3)c3ccccc3)cn12 | -0.12 | -0.14 | -7.1
COc1ccccc1NC(=O)Cn1nc2c3c4c(sc3ncn2c1=O)CCCC4 | 5.77 | 0.98 | -22.92
CCCCc1ccc(NC(=O)Cn2nc3c(N4CC(C)CC(C)C4)nccn3c2=O)cc1 (configuration not stated) | 3.89 | 4.16 | -10.16
Cc1ccc(-c2ccc3nn(CC(=O)N4CCN(c5ccccc5)CC4)c(=O)n3n2)cc1C | 1.81 | 0.84 | -5.58
COc1ccccc1NC(=O)Cn1nc2c(SCc3ccc(Cl)cc3)nccn2c1=O | 9.59 | 1.74 | -17.01
Cc1cc2nn(CC(=O)Nc3cc(F)ccc3C)c(=O)n2c(Nc2ccc(F)c(C)c2)n1 | 15.58 | 4.23 | -9.62
Cc1cc2nn(CC(=O)Nc3ccccc3F)c(=O)n2c(Nc2ccc(C)c(F)c2)n1 | 4.36 | 4.06 | -8.37

SMILES | Inhibition [1] [%] | Inhibition [2] [%] | Inhibition [3] [%]
Cc1cc2nn(CC(=O)NC3CCCCC3)c(=O)n2c(Nc2ccc(F)c(C)c2)n1 | 19.39 | 3.39 | -7.59
COc1ccccc1NC(=O)Cn1nc2c3cc(-c4ccc(Cl)cc4)nn3ccn2c1=O | 7.17 | 8.08 | -18.6
CSc1ccc(CNC(=O)Cn2nc3c(Oc4cccc(C)c4C)nccn3c2=O)cc1 | 12.69 | 0.27 | -6.54
O=C(Cn1nc2c(SCc3ccc(Cl)cc3)nccn2c1=O)Nc1ccccc1F | 4.91 | 1.79 | -4.96
O=C(Cn1nc2c3cc(-c4ccc(Cl)cc4)nn3ccn2c1=O)NCc1ccccc1 | 15.63 | 3.19 | -21.92
CCc1ccc(NC(=O)Cn2nc3ccc(SC4CCCCC4)nn3c2=O)cc1 | 3.55 | 2.46 | -12.68
CC(C)c1nnc2c(=O)n(CC(=O)Nc3cccc(Cl)c3)c3ccccc3n12 | 4.29 | 3.06 | -36.03
COc1ccc(CN(c2ccc(F)c(F)c2)S(=O)(=O)c2ccc3nncn3c2)cc1 | 12.63 | 0.74 | -4.76
CCc1nnc2c(=O)n(CC(=O)Nc3ccc(C(C)C)cc3)c3ccccc3n12 | 15.72 | -0.82 | -28.42
O=C(CSc1nnc2c(=O)n(-c3ccccc3)ccn12)NCc1ccc(Cl)cc1 | 5.95 | -0.29 | -12.48
O=c1c2nnc(SCc3ccccc3F)n2ccn1-c1ccc(Br)cc1 | 15.43 | 3.99 | -9.71
CC(C)(C)OC(=O)CN(c1ccc2c(c1)OCCO2)S(=O)(=O)c1ccc2nncn2c1 | 11.52 | 1.39 | -8.21
Cc1cc(C)c(NC(=O)Cn2nc3ccc(Sc4cccc(F)c4)nn3c2=O)c(C)c1 | 1.06 | 2.95 | -10.61
CC(C)c1ccc(NC(=O)Cn2nc3c(SCc4ccccc4)nccn3c2=O)cc1 | 2.82 | 10.67 | -15.97
Cc1ccc(CNC(=O)Cn2nc3ccc(SCc4ccc(Cl)cc4)nn3c2=O)cc1 | 9.12 | 20.24 | -27.26
Cc1ccccc1N1CCN(c2nccn3c(=O)n(CC(=O)NCc4cc(F)cc(F)c4)nc23)CC1 | 4.01 | 0.32 | -4.76
CCc1nnc2c(SCC(=O)Nc3ccccc3Br)nc3ccccc3n12 | 11.72 | 2.39 | -22.99
COc1ccc(NC(=O)Cn2nc3c(SC4CCCCC4)nccn3c2=O)cc1 | 11.17 | 6.08 | -26.97
CCCCOc1ccc(-c2cc3c4nnc(SCC(=O)Nc5ccccc5Cl)n4ccn3n2)cc1 | 5.58 | 2.9 | -20.67
